Most compounds without a hit are left out; they make up all but 3.4% or so of the library.
Gli-Sufu block: Gli-Sufu pathway antagonists, primary screen, luciferase luminescence, Sufu-KO-LIGHT cells, uHTS | Sufu-KO-LIGHT fibroblasts, Gli luciferase reporter luminescence | inhibition, % at 5 µM | 340,000 tested, 0.74% active | AID 588413, 2011;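 active = inhibition above about 55%, limit read from the data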
SMARCA2 act: SMARCA2 (BRM) function activators, primary screen, cell-based, luminescence, high throughput | activation, % at 9.1 µM | MG213 cells, MMTV-luciferase reporter, dexamethasone, overnight | 370,000 tested, 1% active; in the data active = activation above about 7.8%
H9c2 protect: cardioprotection against H2O2-induced cell death, primary screen, uHTS, H9c2 cells, ATPLite luminescence; 360,000 tested, 0.63% active; protection from H2O2 cell death, % at 20 µM; H9c2 cardiomyocytes, H2O2 injury protection, 2 h;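 active = compounds giving at least 50% protection of heart cells from peroxide-induced death in the single-dose screen, raw or plate-pattern-corrected value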
NR2F2 inh: NR2F2 transcriptional activity inhibitors, primary screen, cell-based, luciferase reporter, HEK293T, luminescence; COUP transcription factor 2 (Homo sapiens), P24468; HEK293T NGFI-A luciferase reporter; inhibition, % at 8.6 µM; 370,000 tested, 0.7% active;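 active = inhibition above a per-plate cutoff, mean inhibition of test wells between control levels plus 3 SD, cut at about 38% in these data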;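 also: cells cotransfected with COUP-TFII expression vector driving the NGFI-A reporter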
FXN GAA850 act: FXN promoter activators, primary screen, cell-based, luciferase luminescence, HEK293 lucGAA850; HEK293 lucGAA850 FXN promoter luciferase reporter, 24 h; percent of 10 µM SAHA response; activation, % at 6 µM; 360,000 tested, 0.56% active; AID 540364, 2011;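 active = activation above the average of all compounds screened plus 3 SD, cutoff fixed separately per campaign, cut at about 7.5% in these data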
GalR3 antag: GalR3 antagonists in HEK293 cells, primary screen, cell-based, fluorescence readout | inhibition, % at 3 µM | HEK293 GalR3-CNG cAMP membrane potential fluorescence; galR3 body fused to GalR1 C-terminus | 360,000 tested, 0.44% active;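 active = inhibition above the screen-wide average plus 3 SD, cut at about 13% in these data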;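 also: forskolin and galanin both at EC90 stimulate the cells; cAMP rise reported by CNG channel membrane potential dye signal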
Target sequence (O60755 1-299 limits assumed): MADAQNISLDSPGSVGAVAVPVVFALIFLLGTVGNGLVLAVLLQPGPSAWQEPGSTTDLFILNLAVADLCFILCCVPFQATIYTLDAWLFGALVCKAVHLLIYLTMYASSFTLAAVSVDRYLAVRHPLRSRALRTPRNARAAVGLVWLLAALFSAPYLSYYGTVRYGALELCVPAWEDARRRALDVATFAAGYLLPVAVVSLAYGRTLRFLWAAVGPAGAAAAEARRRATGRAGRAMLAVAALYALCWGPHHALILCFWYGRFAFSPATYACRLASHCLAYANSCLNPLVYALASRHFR
Gli-Sufu confirm: Gli-SUFU pathway antagonists, confirmation, single concentration, luciferase luminescence, Sufu-KO-LIGHT cells; inhibition, % at 5 µM; 2,500 tested, 40% active; shares compounds with Gli-Sufu block; AID 602428, 2012; Gli luciferase reporter;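 active = mean inhibition at 5 µM reaching about 45%, limit read from the data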
SufuKO cytotox: cytotoxicity in Sufu-KO-LIGHT cells, confirmation, cytotoxicity control for Gli-SUFU antagonist project, cell-based, ATP luminescence, single concentration; 2,500 tested, 32% active; cytotoxicity, % at 5 µM; shares compounds with Gli-Sufu block; AID 651994, 2013;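 active = mean cytotoxicity at 5 µM above about 25%, limit read from the data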;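 also: cells exposed to compound overnight for roughly 16 to 18 hours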
Wnt3a counter: Wnt3a reporter signal inhibition, confirmation, counter-screen for Gli-SUFU antagonist project, Wnt-LIGHT cells, luminescence, single concentration; shares compounds with Gli-Sufu block; Wnt3a-driven luciferase reporter; inhibition, % at 6.25 µM; 2,500 tested, 20% active; AID 651995, 2013;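 active = mean inhibition above about 25%, limit read from the data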
A number is an active result.

For CC1CCCC(C2(O)C(=O)Nc3ccccc32)C1=O (stereo not drawn) the results were Gli-Sufu block 96, SMARCA2 act inactive, H9c2 protect inactive, NR2F2 inh inactive, FXN GAA850 act inactive, GalR3 antag inactive, Gli-Sufu confirm inactive, SufuKO cytotox inactive and Wnt3a counter inactive.
Screening O=C1NC(=S)SC1=Cc1ccc(N(CCCl)CCCl)cc1 returned Gli-Sufu block inactive, SMARCA2 act inactive, H9c2 protect inactive, NR2F2 inh inactive, FXN GAA850 act inactive and GalR3 antag inactive.
Screening CC(C)C1C(C#N)=C(N)Oc2c1c(=O)oc1ccccc21 (stereo not drawn) returned SMARCA2 act inactive, H9c2 protect inactive, NR2F2 inh inactive, FXN GAA850 act inactive and GalR3 antag inactive.
For CCOc1cccc(=NC2CCCCC2)c2c(C)n(C)c(C)c12 the results were Gli-Sufu block 86, SMARCA2 act inactive, H9c2 protect inactive, NR2F2 inh inactive, FXN GAA850 act inactive, GalR3 antag inactive, Gli-Sufu confirm 89, SufuKO cytotox 44 and Wnt3a counter inactive.
For CCCC(=O)c1cc(CP(=O)(OCC)OCC)oc1C the results were Gli-Sufu block inactive, SMARCA2 act inactive, H9c2 protect inactive, NR2F2 inh inactive, FXN GAA850 act inactive and GalR3 antag inactive.
For Cc1cc(-c2ccccc2)cc(C)[n+]1Cc1ccccc1 the results were Gli-Sufu block 79, SMARCA2 act inactive, H9c2 protect inactive, NR2F2 inh inactive, FXN GAA850 act inactive, GalR3 antag inactive, Gli-Sufu confirm 84, SufuKO cytotox inactive and Wnt3a counter 32.
For CCOC(=O)c1c(C)n(C(C)C)c2ccc(OC)cc12 the results were Gli-Sufu block inactive, SMARCA2 act inactive, H9c2 protect inactive, NR2F2 inh inactive, FXN GAA850 act inactive and GalR3 antag inactive.
`Cc1cc(/C=C2\C(=O)NC(=O)N(C)C2=O)c(C)n1-c1ccc2c(c1)OCO2` gave Gli-Sufu block 69, SMARCA2 act inactive, H9c2 protect inactive, NR2F2 inh inactive, FXN GAA850 act inactive, GalR3 antag inactive, Gli-Sufu confirm inactive, SufuKO cytotox inactive and Wnt3a counter inactive.
For COc1ccc(O)c2c(=O)c3c(OC)cc4c(c3oc12)C1C=COC1O4 (stereo not drawn) the results were Gli-Sufu block 60, SMARCA2 act inactive, H9c2 protect inactive, NR2F2 inh inactive, FXN GAA850 act inactive, GalR3 antag inactive, Gli-Sufu confirm 69, SufuKO cytotox 37 and Wnt3a counter inactive.
N#CCCn1cc(C(=O)Nc2ccc(F)cc2)c(-c2ccccc2)n1 was read as Gli-Sufu block inactive, SMARCA2 act inactive, H9c2 protect inactive, NR2F2 inh inactive, FXN GAA850 act inactive, GalR3 antag inactive, Gli-Sufu confirm inactive, SufuKO cytotox inactive and Wnt3a counter inactive.
`COc1ccc2[nH]c(C)c(CCNCc3cc(OC)c(OC)c(OC)c3)c2c1` gave Gli-Sufu block inactive, SMARCA2 act inactive, H9c2 protect inactive, NR2F2 inh inactive, FXN GAA850 act inactive and GalR3 antag inactive.
`CCOP(=O)(Cc1cc(C(C)=O)c(C)o1)OCC` gave Gli-Sufu block 68, SMARCA2 act inactive, H9c2 protect inactive, NR2F2 inh inactive, FXN GAA850 act inactive, GalR3 antag inactive, Gli-Sufu confirm inactive, SufuKO cytotox inactive and Wnt3a counter inactive.

Screening results as filed in PubChem.
